VACV Venus inh: inhibitors of vaccinia virus (Venus reporter) | Vaccinia virus Venus reporter expression, fluorescence | Potency, µM (series often up to 36.5 µM), for the others: at the highest dose activity change, negative = inhibition, hits mostly inhibitors | 0.46% of 330,000 active | AID 720580; calls by dose curve; tested in A549 cells; note: potency is the fitted concentration of half-maximal effect; nearly all actives have a fitted effect of over 30% in size
Marburg entry inh: blocks Marburg virus binding to or entry into cells; Marburg virus pseudotyped entry inhibition, cell reporter; Potency, µM (top dose mostly 37.8 µM), for inactives: at the top dose activity change, negative = inhibition, hits mostly inhibitors; 1.8% of 300,000 active; AID 540276; calls by dose curve; tested in HEK293 cells; note: potency is the fitted concentration of half-maximal effect
VACV mCherry inh: inhibitors of vaccinia virus infection (mCherry reporter signal); 0.63% of 310,000 active; Vaccinia virus mCherry reporter infection, fluorescence; AID 720579; Potency, µM (doses to about 36.5 µM), for the others: at the highest dose activity change, negative = inhibition, hits mostly inhibitors; calls by dose curve; tested in A549 cells; note: potency is the fitted concentration of half-maximal effect; nearly all actives have a fitted effect of over 35% in size
LASV entry inh: blocks Lassa virus binding to or entry into cells; Lassa virus pseudotype entry inhibition, cell reporter; Potency, µM (titrated, usually from 37.9 µM), for the others: top-dose activity change, negative = inhibition, most hits filed as inhibitors; 1.2% of 300,000 active; calls by dose curve; tested in HEK293 cells; note: potency is the fitted concentration of half-maximal effect; nearly all actives have a fitted effect of over 50% in size
FMDV inh: antivirals against foot and mouth disease virus. FMDV antiviral cell-based qHTS. Potency, µM (titrated, usually from 57.9 µM), for inactives: top-dose activity change, negative = inhibition, actives largely listed as inhibitors. 1.2% of 410,000 active. AID 1159524; calls by dose curve; tested in HEK293T cells; note: read-out not given here; potency is the fitted concentration of half-maximal effect; nearly all actives have a fitted effect of over 45% in size
HCMV antiviral: human cytomegalovirus inhibition | HFF cells, HCMV-luciferase reporter, 72 h; active compounds read low | activity change, negative = inhibition, % at 57.5 µM | 4.5% of 410,000 active | AID 1259415; in the data active = activity change below about -60%; inconclusive = no clear call, values can overlap the other calls; inactive = above about -39%
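Luciferase read-out from HCMV-luciferase-infected HFFs (MOI 1 PFU/cell) 72 h post infection at 37C; compounds added after 16 h cell attachment; activity normalized between buffer-only basal and Salinomycin (10uM) inhibitor controls.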
* hit, by the source's call; i = inactive; ? = inconclusive; · = no result given; [ ] = dose if it differs, or a comment. Most compounds without a hit are left out; they make up all but 6.5% or so of the library. % is set by controls: 0 for no effect and ±100 for the full control effect.

SMILES | VACV Venus inh | Marburg entry inh | VACV mCherry inh | LASV entry inh | FMDV inh | HCMV antiviral
Cc1cc(Br)ccc1OCCCCN1CCC(C)CC1 | -15% | ? | -2% | ? | -15% | -60*
CN(CC(=O)Nc1ccc(F)cc1)C(=O)c1cccc(S(=O)(=O)N2CCN(c3ccc(F)cc3)CC2)c1 | ? | ? | ? | ? | ? | -63*
COCC(=O)Nc1cc(C(=O)N2CC3CCCC2C3)c2c(c1)nc(-c1ccncc1)n2C (centres undefined) | -6% | · | -2% | · | -5% | ·
O=C(Nc1ccc(Cl)cc1)Nc1ccc(S(=O)(=O)Nc2ncccn2)cc1 | · | · | · | · | -3% | ?
CC1(C)CC(N(Cc2ccc(F)cc2)C(=O)c2ccc(F)cc2)CCO1 (centres undefined) | -14% | -6%[46.1 µM] | -21% | -7% | -2% | 0
CC(C)N(C(=O)[C@H]1C[C@H](CC(=O)NCC23CC4CC(CC(C4)C2)C3)C(=O)N2CCc3c([nH]c4cc(CCC(=O)N(C)C)ccc34)[C@]12C)C(C)C | -27% | · | -15% | · | ? | -9
Cc1cc2nc(CSc3ccccc3)cc(=O)n2[nH]1 | 3% | 11%[46.1 µM] | -4% | -2% | 5% | -96*
COC(=O)[C@@H]1[C@@H](CO)[C@@H]2Cn3c(cccc3=O)[C@H]1N2C | · | · | · | · | · | 5
O=C(CSc1ccc(F)cc1)N1CCOCC1 | · | · | · | · | -10% | -88*
Cc1ccc(NC(=O)Cn2c(=O)n(Cc3ccco3)c(=O)c3sc4ccccc4c32)c(C)c1 | -20% | -5%[46.1 µM] | -6% | 5%[46.1 µM] | -3% | -2
Cc1cccc(NC(=O)c2ccc(Cl)c(S(=O)(=O)N3CCc4ccccc43)c2)n1 | · | · | · | · | ? | -65*
O=c1nc2ccccc2c2n1CC(CN1CCN(c3ccccc3)CC1)N2 (centres undefined) | -17% | · | i | · | -7% | ·
COc1cc2c(c(OC)c1OC)-c1ccc(OC)c(=O)cc1C(NC(C)=O)CC2 (centres undefined) | ? | · | -29% | · | -5% | -87*
Cn1c(C(=O)Nc2cccc(Cl)c2)cc2c(=O)n(C)c3ccccc3c21 | -13% | 6%[46.1 µM] | -3% | 4%[46.1 µM] | ? | -9
COc1ccc(NC(=O)N(C)[C@H]2C[C@H]3c4[nH]c5ccc(-c6ccc(OC)cc6)cc5c4CCN3C[C@H]2[C@H](C)O)cc1 | ? | · | -29% | · | -22% | -104*
COc1ccc(Nc2c(-c3ccc(C)o3)nc3cc(C)ccn23)cc1 | -10% | 6%[46.1 µM] | -10% | 1%[46.1 µM] | 3% | -30
O=C1C(=O)N(CNc2ccccn2)c2ccccc21 | · | ? | · | ? | 8% | -68*
O=C(N/N=C/c1ccc(-c2cccc([N+](=O)[O-])c2)o1)[C@H]1C[C@@H]1c1ccccc1 | -22% | 4% | -6% | 4µM* | -22% | ?
COC(=O)c1c(C)[nH]c2ccccc12 | · | · | · | · | · | -15
COc1ccc(CNc2ncnc3sccc23)cc1 | -18% | ? | i | -29% | ? | -73*
Cc1ccc(/C=[N+](\[O-])c2ccccc2C)o1 | · | · | · | · | 4% | -98*
CCN1C(=O)NC(c2cccc(F)c2)C(C(=O)OC)=C1C (centres undefined) | · | 19%[14.2 µM] | · | · | · | ·
COc1ccc2c(c1)[C@@H](NCc1ccccn1)[C@H](C)[C@@H](c1ccccc1)N2C(=O)NC(C)C | · | · | · | · | · | 19
COC(=O)C(O)(c1ccccc1)C(Nc1ccc(OC)cc1)c1ccc(Cl)cc1 (centres undefined) | · | · | · | · | · | -3
C=CS(=O)(=O)N(Cc1ccccc1Br)[C@H](CO)CC(C)C | 1.4µM* | · | ? | · | 0% | -40
SMILES | VACV Venus inh | Marburg entry inh | VACV mCherry inh | LASV entry inh | FMDV inh | HCMV antiviral
COc1ccc(-c2nc3ccccc3s2)cc1O | -16% | 7.1µM* | -21% | 7.1µM* | -58% | ?
O=[N+]([O-])c1ccc(-c2ccc(/C=N/n3cnnc3)o2)c(Br)c1 | · | · | · | · | ? | -90*
CCc1cccc(C)c1NC(=O)c1cc(C)nc2c1c(C)nn2-c1cccc(Cl)c1C | -4% | · | -3% | 1%[46.1 µM] | -10% | 1
COc1ccc(N2CCN(C(=O)Cn3c(-c4cccs4)cc4ccccc43)CC2)cc1 | -1% | · | -6% | 12%[46.1 µM] | -21% | 24
Cn1c(=O)c(=O)n(C)c2cc(NC(=O)c3cccc(F)c3)c(Cl)cc21 | -6% | 3%[46.1 µM] | -14% | -1%[46.1 µM] | -18% | -19
Cc1ccc(-c2nnc(N3CCCCC3)c3ccccc23)cc1 | · | · | · | · | -24% | -61*
Nc1cc2nsnc2cc1Br | ? | ? | ? | -47% | ? | -107*
CNC[C@H](O)c1ccc(O)c(O)c1 | -12% | 4% | -6% | -1% | -4% | 22
CCN(c1ccc(NC(=O)c2ccc(N3CCCC3=O)cc2)cc1)C(C)C | -13% | ? | -29% | ? | ? | -70*
CCOC(=O)Cc1csc(NC(=O)c2ccc(N3CCOCC3)cc2[N+](=O)[O-])n1 | · | · | · | · | 18µM* | 18
COc1ccc(C(=O)Nc2ccc3nc4c(c(Nc5ccccc5OC)c3c2)CCCC4)c(OC)c1 | -17% | 2.5µM* | i | -4%[46.1 µM] | -6% | -9
C=CCOc1c(CNc2cccc(C(=O)O)c2)cccc1OCC | -4% | 22% | -15% | 15% | 6% | -81*
CCOC(=O)/C=C/[C@@H](C)NC(=O)C(F)(F)F | · | · | · | · | · | -22
CCOc1ccc(S(=O)(=O)Nc2cccc(C(=O)N3CCN(c4ccccn4)CC3)c2)cc1 | -22% | · | ? | · | -27% | -62*
COCCCn1cnn2c(=O)c3ccccc3nc2c1=O | · | · | · | · | · | 20
Cc1ccc(S(=O)(=O)c2cn(CC(=O)Nc3ccc4c(c3)OCO4)c3ccc(C)cc3c2=O)cc1 | 4% | ? | -10% | -2%[46.1 µM] | 8% | -6
CN1CCN(c2ccc(Cl)cc2NC(=O)c2ccc(S(=O)(=O)N(C)C)cc2)CC1 | -17% | ? | i | -3% | 6% | 77
CN(C)c1ccc(CN2CCc3nc(N4CCN(c5ccccn5)CC4)ncc3C2)cc1 | -27% | · | ? | ? | 7.9µM* | -29
Cc1cc(C(=O)NC(Cc2c[nH]c3ccccc23)C(=O)O)c(C)o1 (centres undefined) | 3% | 0% | -7% | 20% | 2% | 36
CCOC(=O)CC1=C(C(=O)OCC)[C@H](c2ccc(OC)c(OC)c2)C(C#N)=C(N)O1 | · | 1% | · | · | · | ·
CN(CC(=O)Nc1ccc(Cl)cc1)C(=O)c1cccc(S(=O)(=O)N2CCN(Cc3ccccc3)CC2)c1 | -24% | ? | -13% | -18% | 22µM* | -73*
CCOC(=O)C1C(c2ccc(C(=O)O)cc2)NC(=O)NC1(O)C(F)(F)F (centres undefined) | -6% | 6%[46.1 µM] | -15% | -2% | -13% | -72*
CCc1ccc(NC(=O)C2CCC(CNS(=O)(=O)c3ccc4c(c3)CC(C)N4C(C)=O)CC2)cc1 (centres undefined) | -12%[7.34 µM] | · | -9%[7.34 µM] | -1%[46.1 µM] | 18µM* | 29
CC1CCc2nc(-c3cc4ccc(O)cc4oc3=O)sc2C1 (centres undefined) | 11% | · | 7% | · | · | ·

Screening data (PubChem)
